# KDM5B inh: Primary screen for KDM5B Histone Demethylases FDH-coupled qHTS; KDM5B demethylase, FDH-coupled NADH fluorescence (FDH is formaldehyde dehydrogenase); Potency, µM (top dose mostly 57.7 µM), most hits filed as inhibitors; hit rate 2.6% among 220,000; further: potency means the concentration at half of the fitted maximal effect; 0% is about no effect; nearly all actives have a fitted effect of over 70% in size
# Target sequence (Q9UGL1 whole entry, looked up): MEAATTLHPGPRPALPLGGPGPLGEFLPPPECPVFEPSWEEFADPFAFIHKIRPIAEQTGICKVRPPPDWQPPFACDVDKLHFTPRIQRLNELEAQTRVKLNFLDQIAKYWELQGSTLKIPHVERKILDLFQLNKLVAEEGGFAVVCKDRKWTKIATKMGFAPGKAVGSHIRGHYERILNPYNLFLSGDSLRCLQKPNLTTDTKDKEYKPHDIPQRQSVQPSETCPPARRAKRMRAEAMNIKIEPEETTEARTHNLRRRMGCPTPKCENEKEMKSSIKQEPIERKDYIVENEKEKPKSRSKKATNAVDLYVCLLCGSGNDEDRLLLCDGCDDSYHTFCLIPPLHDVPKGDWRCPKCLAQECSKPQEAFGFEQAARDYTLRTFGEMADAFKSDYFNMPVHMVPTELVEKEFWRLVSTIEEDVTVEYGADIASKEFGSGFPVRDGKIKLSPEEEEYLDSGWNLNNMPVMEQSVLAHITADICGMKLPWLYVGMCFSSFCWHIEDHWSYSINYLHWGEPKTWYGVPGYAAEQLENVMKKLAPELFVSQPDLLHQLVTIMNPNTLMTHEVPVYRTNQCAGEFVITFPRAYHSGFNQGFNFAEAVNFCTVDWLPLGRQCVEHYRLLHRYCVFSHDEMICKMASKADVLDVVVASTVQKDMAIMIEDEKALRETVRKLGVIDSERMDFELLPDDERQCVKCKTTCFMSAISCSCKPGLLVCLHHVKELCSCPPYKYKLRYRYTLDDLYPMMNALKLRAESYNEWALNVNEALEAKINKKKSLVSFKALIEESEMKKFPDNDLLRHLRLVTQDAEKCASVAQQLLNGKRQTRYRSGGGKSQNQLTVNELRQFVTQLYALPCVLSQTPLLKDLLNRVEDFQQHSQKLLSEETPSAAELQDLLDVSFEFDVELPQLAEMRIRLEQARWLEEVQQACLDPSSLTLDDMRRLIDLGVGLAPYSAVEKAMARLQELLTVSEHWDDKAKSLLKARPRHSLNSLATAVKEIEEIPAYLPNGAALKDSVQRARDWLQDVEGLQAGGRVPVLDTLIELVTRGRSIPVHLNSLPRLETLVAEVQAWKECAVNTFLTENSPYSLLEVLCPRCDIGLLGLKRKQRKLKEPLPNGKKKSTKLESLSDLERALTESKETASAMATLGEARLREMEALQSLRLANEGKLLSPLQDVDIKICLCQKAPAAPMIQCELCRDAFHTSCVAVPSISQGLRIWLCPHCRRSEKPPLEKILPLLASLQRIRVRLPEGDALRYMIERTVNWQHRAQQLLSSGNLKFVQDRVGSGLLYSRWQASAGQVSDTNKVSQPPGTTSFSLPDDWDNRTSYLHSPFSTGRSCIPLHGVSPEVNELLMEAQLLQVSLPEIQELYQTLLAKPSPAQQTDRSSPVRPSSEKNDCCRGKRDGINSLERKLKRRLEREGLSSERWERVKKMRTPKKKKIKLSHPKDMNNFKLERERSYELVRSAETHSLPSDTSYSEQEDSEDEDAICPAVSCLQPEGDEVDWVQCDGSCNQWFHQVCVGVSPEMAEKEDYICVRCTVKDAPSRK
#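 Coupled FDH/NAD⁺ fluorescence readout. KDM5BΔAP 200 nM final; compound titration, 10 min RT preincubation; substrate mix 12.5 µM H3K4me3, 25 µM 2-OG, 50 µM Fe(II), 100 µM ascorbate, 0.25 mM NAD⁺, 0.25 U/mL FDH; ΔRFU over 30 min.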
# SNCA expr inh: Primary qHTS assay for inhibitors of alpha-synuclein gene (SNCA) expression. HEK-293 SNCA-luciferase knock-in, luminescence, 24 h. AID 1671194, 2021. hit rate 0.17% among 140,000. Potency, µM (series often up to 57.2 µM), without a hit: at the top dose activity change, negative = inhibition, usual class: inhibitors;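 further: potency means the concentration at half of the fitted maximal effect; plate controls were DMSO cells for no effect and cell-free wells for full effect; nearly all actives have a fitted effect of over 45% in size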
# IP6K1 inh: Primary qHTS assay for small molecule inhibitors of Inositol hexaphosphate kinase 1 (IP6K1); activity change, % (series mostly up to about 58 µM); hit rate 0.81% among 140,000; Inositol hexakisphosphate kinase 1 (Homo sapiens), Q92551; IP6K1 kinase, ADP-Glo luminescence, 2 h; stronger effect = lower value; in the data active means activity change below about -25%; further: on the % scale 0 is the no-effect control and ±100 the full control effect
#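 ADP-Glo luminescence measures ADP made by human IP6K1 during a 2 h RT reaction with ATP/IP6 (mix at 1.3 mM/130 uM); top library doses 57.5 and 19.1 uM final.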
# HEK293 viab: GF-AFC viability counterscreen for inhibitors of alpha-synuclein gene (SNCA) expression | HEK-293-SNCA-luc viability, GF-AFC fluorescence, 24 h | Potency, µM (highest dose often 57.1 µM), for the others: top-dose activity change, negative = cytotoxicity, hits mostly cytotoxic | hit rate 0.12% among 150,000;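 further: potency means the concentration at half of the fitted maximal effect; 0% = DMSO-treated cells and -100% = medium-only wells without cells; nearly all actives have a fitted effect of over 30% in size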
#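 Cytotoxicity counterscreen: after 24 h compound treatment of genome-edited SNCA-luciferase HEK-293 cells, live-cell protease substrate GF-AFC read by fluorescence after 30 min; activity scaled between DMSO (0%) and medium-only (-100%), curves Hill-fitted.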
# The depositor's hits bear a star; i = inactive; ? = inconclusive; . = no result shown; [ ] = dose if it differs, or a comment. Shown are actives, neighbours in structure and some others; about 2.8% of the full set was active somewhere. Unless noted, the call rests on the fitted dose curve; in most records, active means well fitted curve in the direction sought with a large enough effect; inconclusive means small, poorly fitted or top-dose-only effect, or another doubt; inactive means no such curve, though single readings can be large; an effect the other way counts as inactive or inconclusive.
SMILES,KDM5B inh,SNCA expr inh,IP6K1 inh,HEK293 viab
Cc1nn2c(c1-c1ccccc1OCc1ccccc1)N(Cc1cccnc1)CCC2,i,-14.8%[87.6 µM],12.7,-21.7%[87.6 µM]
CCc1noc(-c2cccn3c(CNC(=O)c4ccco4)nnc23)n1,28.2µM*,-9.3%,18.6,-4.9%
Cc1cccc(-c2noc([C@@H]3Cc4nc[nH]c4CN3C(=O)NC(C)C)n2)c1,8.91µM*,-12.3%[87.6 µM],-4.1,-4.3%[87.6 µM]
CCn1c(=O)c2ccnn2c2ccc(C(=O)O)cc21,22.4µM*,-17.2%,-12.0,-1.5%
Cc1ccc(C(=O)Oc2c(S(=O)(=O)c3ccccc3)c(C)nn2-c2ccccc2)cc1,?,8.7%,-22.2,-0.5%
Oc1ccc(Nc2nc(-c3ccc(F)cc3F)cs2)cc1,i,.,.,.
CN1Cc2cccn2CC1CNC(=O)c1nn(C)c2ccccc12 (configuration not stated),15.8µM*,0.2%,-2.9,-14.6%
Cc1nnc([C@@H]2CC(F)(F)CN2C(=O)c2cccc3[nH]ccc23)o1,28.2µM*,23.2%,14.2,7.4%
COc1ccc(OC2CCN(C(C)=O)CC2)c(C(=O)NCCc2c(C)n[nH]c2C)c1,28.2µM*,-22.1%,-2.2,1.7%
Cc1ccc(-c2nc3cnccn3c2NCCC(=O)NCc2ccco2)cc1,28.2µM*,?,1.0,?
Cc1c(-c2ccccc2F)[nH]c2ccc(CNC(=O)CN3CC(=O)NC3=O)cc12,28.2µM*,40.8%,-0.3,6.5%
COc1ccc(CNC(=O)[C@@H]2Cc3nc[nH]c3CN2C(=O)NC2CCCCC2)cc1,31.6µM*,34.1%[87.6 µM],-3.4,5.7%[87.6 µM]
CC1(CNC(=O)c2n[nH]c3ccccc23)CCOCC1,i,-7.8%,5.9,-12.6%
Cc1ccc(N2CCN(S(=O)(=O)c3cc(C(=O)Nc4cc(Cl)cc(Cl)c4)ccc3F)CC2C)cc1 (configuration not stated),i,-22.5%,-3.0,4.5%
O=C(O)c1ccc(CN2C[C@@H](F)[C@@H](OCc3nc4ncccc4[nH]3)C2)cc1,i,-8.0%[87.6 µM],-3.9,3.4%[87.6 µM]
CCOC(=O)c1cc(-c2ccc(C)cc2)n(CCC(=O)Nc2nc3c(C)cccc3s2)c1C,?,14.1µM*,5.4,-11.4%
O=C(c1ccco1)N1CCC(n2cnnc2-c2ccccc2)CC1,i,-17.0%,-3.9,-4.1%
Cc1cccc(C(=O)N2CCCC(c3noc(-c4cc5c(=O)[nH]c(C)cn5n4)n3)C2)c1 (configuration not stated),i,?,0.0,-10.9%
Cc1noc(-c2ccc3c(c2)OCO3)c1C(=O)NCCCc1ccccc1,25.1µM*,-6.6%,-1.5,-5.4%
CCS(=O)(=O)N1CCCCCCNC(=O)[C@@H]2C[C@@H](C(=O)N3CCN(c4ccccn4)CC3)C[C@@H]21,?,-7.6%,-0.4,4.3%
O=C(Cc1cccc(Cl)c1)NC1CCN(CCn2nc3n(c2=O)CCCC3)C1 (configuration not stated),.,.,-11.3,.
COc1cccc(-c2cnc3n[nH]c(-c4ccc(F)cc4C)c3n2)c1,?,-24.8%[87.6 µM],24.5,7.0%[87.6 µM]
COc1ccc(OC)c(CN2CCNc3cnc(-c4ccccc4)cc3C2)c1,31.6µM*,?,-14.0,?
COCc1nc2nccc(-c3ccsc3)n2n1,28.2µM*,-17.4%,-10.3,1.6%
COC(=O)[C@@H]1Cc2nc[nH]c2CN1Cc1ccc(NC(C)=O)cc1,?,-9.5%[87.6 µM],12.1,-3.2%[87.6 µM]
SMILES,KDM5B inh,SNCA expr inh,IP6K1 inh,HEK293 viab
Cc1cc(C)cc(NC(=O)CSc2cc(C)[nH]c(=O)n2)c1,i,5.9%,8.7,-19.5%
Cc1ccsc1C(=O)NNC(=S)NC(C)c1ccccc1 (configuration not stated),i,.,.,.
O=C(NCCc1ccccc1)N1CC(Oc2ccccc2-c2nc(-c3ccccc3)no2)C1,25.1µM*,-1.5%,16.5,-25.2%
CC1=C[C@@H](CNCc2cccnc2)[C@H](C(C)C)C[C@H]1Cc1nnc(-c2ccccc2)o1,i,?,-8.9,?
CCc1nn2c(=O)cc(CNc3cc4c(cc3Br)OCCO4)nc2s1,i,.,.,.
CCN1C(=O)N(CC(N)=O)C(=O)C12CCN(Cc1cccc(Oc3ccccc3)c1)CC2,i,?,7.6,-3.9%
COc1ccc2c(Sc3ccc(C)cc3)c(C(=O)NC(C)C)[nH]c2c1,i,0.7%,0.4,-2.0%
Cc1cn2nc(C(=O)N3CCN(C4CCCCC4)CC3)cc2c(N(C)Cc2ccccc2)n1,?,0.1%,4.2,5.0%
C=CCNC(=O)c1cccn2cncc12,?,7.5%[87.6 µM],5.7,-21.4%[87.6 µM]

# From PubChem
